According to the supplement of paper PMC12645437, “Orthogonal IMiD-Degron Pairs Induce Selective Protein Degradation in Cells” (ACS Chemical Biology, 2025):
Whole data set: some 8,300 sequences, median “log2 fold change of degron read counts, EGFP-low vs EGFP+ sorted cells (limma voom), compound-induced degradation” near -1.1, cut for the highest 2% near 3.2. The list comes from a sample in which the highest values are over-represented; it also holds similar and randomly drawn sequences.

B1: 46F_47I_49N_50Q_52G_53R_54S_55F_67L_, Q9UKT9 (peptide)
chain: FICNQCGRSFTQKGNLLRHIKL
B2: 46F_47A_49E_50Q_52G_53A_54K_55F_67L_, Q9UKT9 (peptide)
chain: FACEQCGAKFTQKGNLLRHIKL
B3: 46L_47T_49E_50I_52G_53F_54E_55C_67L_, Q9UKT9 (peptide)
chain: LTCEICGFECTQKGNLLRHIKL
B4: 46F_47S_49P_50I_52G_53H_54V_55F_67L_, Q9UKT9 (peptide)
chain: FSCPICGHVFTQKGNLLRHIKL
B5: 46F_47L_49D_50V_52G_53A_54K_55F_67L_, Q9UKT9 (peptide)
chain: FLCDVCGAKFTQKGNLLRHIKL
B6: 46F_47L_49E_50I_52G_53H_54C_55F_67L_, Q9UKT9 (peptide)
chain: FLCEICGHCFTQKGNLLRHIKL
B7: 46F_47M_49E_50I_52G_53H_54T_55F_67L_, Q9UKT9 (peptide)
chain: FMCEICGHTFTQKGNLLRHIKL
B8: 46L_47W_49P_50I_52G_53F_54R_55C_67L_, Q9UKT9 (peptide)
chain: LWCPICGFRCTQKGNLLRHIKL
B9: 46L_47A_49P_50I_52G_53F_54N_55C_67L_, Q9UKT9 (peptide)
chain: LACPICGFNCTQKGNLLRHIKL
B10: 46L_47W_49P_50I_52G_53F_54N_55C_67L_, Q9UKT9 (peptide)
chain: LWCPICGFNCTQKGNLLRHIKL
B11: 46L_47D_49P_50I_52G_53F_54N_55C_67L_, Q9UKT9 (peptide)
chain: LDCPICGFNCTQKGNLLRHIKL
B12: 46L_47I_49P_50I_52G_53F_54R_55C_67L_, Q9UKT9 (peptide)
chain: LICPICGFRCTQKGNLLRHIKL
B13: 46L_47G_49P_50I_52G_53F_54R_55C_67L_, Q9UKT9 (peptide)
chain: LGCPICGFRCTQKGNLLRHIKL
B14: 46F_47R_49P_50I_52G_53A_54I_55F_67L_, Q9UKT9 (peptide)
chain: FRCPICGAIFTQKGNLLRHIKL
B15: 46F_47T_49E_50Q_52G_53A_54Q_55F_67L_, Q9UKT9 (peptide)
chain: FTCEQCGAQFTQKGNLLRHIKL
B16: 46F_47F_49P_50I_52G_53H_54V_55F_67L_, Q9UKT9 (peptide)
chain: FFCPICGHVFTQKGNLLRHIKL
B17: 46F_47A_49P_50I_52G_53H_54T_55F_67L_, Q9UKT9 (peptide)
chain: FACPICGHTFTQKGNLLRHIKL
B18: 46F_47K_49N_50V_52G_53A_54V_55F_67L_, Q9UKT9 (peptide)
chain: FKCNVCGAVFTQKGNLLRHIKL
B19: 46F_47T_49E_50I_52G_53A_54H_55F_67L_, Q9UKT9 (peptide)
chain: FTCEICGAHFTQKGNLLRHIKL
B20: 46F_47Y_49E_50I_52G_53A_54H_55F_67L_, Q9UKT9 (peptide)
chain: FYCEICGAHFTQKGNLLRHIKL
B21: 46F_47Q_49E_50I_52G_53A_54H_55F_67L_, Q9UKT9 (peptide)
chain: FQCEICGAHFTQKGNLLRHIKL
B22: 46F_47E_49E_50I_52G_53A_54H_55F_67L_, Q9UKT9 (peptide)
chain: FECEICGAHFTQKGNLLRHIKL
B23: 46F_47A_49E_50I_52G_53A_54H_55F_67L_, Q9UKT9 (peptide)
chain: FACEICGAHFTQKGNLLRHIKL
B24: 46F_47I_49E_50I_52G_53A_54H_55F_67L_, Q9UKT9 (peptide)
chain: FICEICGAHFTQKGNLLRHIKL
B25: 46F_47C_49E_50I_52G_53A_54H_55F_67L_, Q9UKT9 (peptide)
chain: FCCEICGAHFTQKGNLLRHIKL
B26: 46F_47W_49E_50I_52G_53A_54H_55F_67L_, Q9UKT9 (peptide)
chain: FWCEICGAHFTQKGNLLRHIKL
B27: 46F_47M_49E_50I_52G_53A_54H_55F_67L_, Q9UKT9 (peptide)
chain: FMCEICGAHFTQKGNLLRHIKL
B28: 46F_47F_49E_50I_52G_53A_54H_55F_67L_, Q9UKT9 (peptide)
chain: FFCEICGAHFTQKGNLLRHIKL
B29: 46F_47N_49E_50I_52G_53A_54H_55F_67L_, Q9UKT9 (peptide)
chain: FNCEICGAHFTQKGNLLRHIKL
B30: 46F_47L_49E_50I_52G_53A_54H_55F_67L_, Q9UKT9 (peptide)
chain: FLCEICGAHFTQKGNLLRHIKL

Molecular target: T1, CRBN, Q96SW2
T1 chain: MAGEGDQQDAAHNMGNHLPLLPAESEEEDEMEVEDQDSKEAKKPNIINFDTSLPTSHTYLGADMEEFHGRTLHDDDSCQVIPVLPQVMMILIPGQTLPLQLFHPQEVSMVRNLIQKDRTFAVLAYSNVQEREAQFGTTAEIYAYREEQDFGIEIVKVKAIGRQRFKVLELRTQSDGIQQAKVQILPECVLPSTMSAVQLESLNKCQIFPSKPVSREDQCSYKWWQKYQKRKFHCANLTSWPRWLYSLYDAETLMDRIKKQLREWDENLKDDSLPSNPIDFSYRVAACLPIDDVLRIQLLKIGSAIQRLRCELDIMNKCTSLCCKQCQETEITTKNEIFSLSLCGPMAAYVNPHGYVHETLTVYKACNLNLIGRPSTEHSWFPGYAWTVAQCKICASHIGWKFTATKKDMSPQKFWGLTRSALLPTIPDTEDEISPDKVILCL
Experiment: log2 fold change of degron read counts, EGFP-low vs EGFP+ sorted cells (limma voom), compound-induced degradation; higher = more compound-induced degradation of the degron-EGFP fusion; degrons are variants of IKZF1/3 zinc finger 2; compound dose not given here
Conditions: Jurkat, 18 h

[1] = compound: compound 19 (5-tert-butyl-thalidomide)
[2] = compound: compound 22 (5-morpholino-thalidomide)
[3] = compound: compound 33 (diphenyl IMiD analogue)
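Note: pooled lentiviral library of zinc finger degron-EGFP fusions in mCherry-positive Jurkat cells, FACS-sorted after compound exposure, with degron abundance counted by next-generation sequencing.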

Sequence | log2 fold change of degron read counts [1] | log2 fold change of degron read counts [2] | log2 fold change of degron read counts [3] | log2 fold change of degron read counts (compound: thalidomide)
B1 | -3.32 | -3.15 | -3.35 | -3.61
B2 | 1.9 | -1.51 | -3.24 | -1.44
B3 | -0.328 | 0.102 | -0.375 | 0.759
B4 | -2.55 | -2.29 | -1.52 | -1.64
B5 | -1.99 | -3.99 | -1.78 | -0.928
B6 | -3.3 | -3.75 | -3.16 | -2.4
B7 | -3.32 | -4.22 | -2.78 | -3.14
B8 | 3.02 | 3.7 | 2.31 | 2.05
B9 | 2.23 | 1.61 | 1.93 | 1.49
B10 | 2.43 | 3.5 | 2.36 | 1.53
B11 | -0.713 | -1.04 | -0.142 | 0.706
B12 | 0.753 | 2.24 | 1.19 | 2.84
B13 | 3.17 | 2.04 | 0.549 | 1.14
B14 | -1.29 | -0.543 | 0.89 | 1.18
B15 | -2.06 | -1.12 | 0.532 | -0.012
B16 | -0.996 | -1.35 | -1.19 | -1.12
B17 | -2.03 | -2.66 | -2.44 | -2.56
B18 | -2.44 | -2.91 | -3.25 | -2
B19 | 0.467 | 0.746 | 1.69 | 2.11
B20 | 3.61 | 3.49 | 2.57 | 1.24
B21 | -0.0399 | 0.799 | 0.886 | 3.17
B22 | -0.919 | -2.34 | 1.1 | 1.26
B23 | 3.32 | 1.02 | 0.285 | -0.547
B24 | -0.091 | 1.87 | 1.79 | 2.1
B25 | 2.06 | 0.682 | 1.31 | 1.03
B26 | 3.45 | 3.78 | 2.18 | 1.05
B27 | -0.196 | -0.917 | 1.94 | 0.547
B28 | 3.34 | 3.33 | 2.07 | 1
B29 | 2.65 | 0.0954 | -0.0262 | -0.422
B30 | 0.729 | -1.66 | 0.445 | 0.792
